The results in this text go back to PubChem BioAssay (NCATS).

Results filed as inconclusive are left out. Calls of active or inactive are those of the source. Calls come from the whole dose curve; as a rule, active = well fitted cell-killing curve with a large enough effect; inconclusive = small, poorly fitted or top-dose-only effect, or effect the other way; inactive = no such curve, though single readings can be large or run the other way.

A short description of this experiment: MultiTox-Fluor Cytotoxicity Assay - LYMP1-002 - Dead Cells (AID 960).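 Note: cells exposed to compound for 16 h at 37 °C; nearly all actives have a fitted effect of over 60% in size.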 The conditions noted are these: LYMP1-002 lymphoblastoid cells, dead-cell protease fluorescence; series mostly up to 46.1 µM. The source says: NIH Chemical Genomics Center [NCGC]
NIH Molecular Libraries Screening Centers Network [MLSCN]
National Institutes of Environmental Health Sciences [NIEHS]
National Toxicology Program [NTP]
We have developed a 1536-well cell-based assay for quantitative high throughput screening (qHTS) against a number of cell lines to determine in vitro cytotoxicity of small molecules. This particular assay uses a human lymphoblastoid cell line (LYMP1-002) purchased from Coriell Institute.
NCGC Assay Protocol Summary:
The MultiTox-Fluor Cytotoxicity Assay (Promega) is a homogeneous method to simultaneously measure the relative number of live and dead cells in culture by detecting changes in cell membrane integrity. There are two fluorogenic peptide substrates in the assay reagent. Viable cells are determined when the cell-permeant substrate (GF-AFC) enters the cell and is cleaved by protease from live cells resulting in liberated fluorophore. This live-cell protease activity restricted to viable cells is proportional to cell number. The dead cells are determined by using fluorogenic cell-impermeant peptide substrate (bis-AAF-R110) which cleaved by dead cell proteases leaking from damaged cell membrane.
Using the MultiTox-Fluor Cytotoxicity Assay, the relative number of dead cells was measured in the lymphoblastoid cell line with complete culture medium following compound treatment for 16 hours. The assay was performed in opaque black Kalypsys 1536-well plates. In the screen, tetraoctylammonium bromide was used as positive control. Library compounds were measured for their ability to cause acute toxicity in the cell line, as reflected by an increase in dead cell protease activity, in a concentration-dependent manner. Data were normalized to the controls for basal activity (DMSO only) and 100% stimulation (15 uM tetraoctylammonium bromide). AC50 values were determined from concentration-response data modeled with the standard Hill equation.
qHTS protocol for MultiTox-Fluor Cytotoxicity assay
[Step] [Parameter] [Value] [Description]
1. Reagent; 5 uL; 2500 lymphoblastoid cells/well
2. Time; 5 hr; 37 C incubation
4. Controls; 23 nL; Tetraoctylammonium bromide 6.4pM to 92 uM
5. Time; 16 hr; 37 C incubation
6. Reagent; 5 uL; MuliTox-Fluor Assay reagent
7. Time; 60 min; Room Temperature
8. Detection; dead-cell fluorescence (Ex/Em=485/520); EnVision plate reader
Keywords: cytotoxicity, lymphoblastoid cell line, fluorescence, NTPHTS, NTPHTS_NCGC, NIEHS, EPA, DSSTox, MLSMR, MLSCN, NIH Roadmap, qHTS, NCGC
With `Nc1ccc(S(N)(=O)=O)cc1`, the outcome was inactive. For `CS(=O)(=O)OCCCCOS(C)(=O)=O` the value was “inactive”. Regarding `Cc1ccc(C)c(OCCCC(C)(C)C(=O)O)c1`, the result was inactive. Regarding `NS(=O)(=O)c1cc(C(=O)O)c(NCc2ccco2)cc1Cl`, the call was inactive. In the case of `CC(=O)Nc1ccc(O)cc1`, the call was inactive. Regarding `CCc1nc(N)nc(N)c1-c1ccc(Cl)cc1`, the result was inactive. For `CCCc1cc(=O)[nH]c(=S)[nH]1`, the call was inactive.

`c1ccc2[nH]c(-c3cscn3)nc2c1`: the molecule was called inactive.

Regarding `COc1c2occc2cc2ccc(=O)oc12`, the call was inactive. For `Cc1cc(O)c2c(c1)C(=O)c1cc(O)cc(O)c1C2=O`, the outcome was inactive.
